Results on 108 molecules are retold here after PubChem BioAssay.

Values joined by “and” are separate entries in the source; they are usually repeats but may differ in a detail not shown here. Equal values may be shown once. The source holds several records for some structures; these can differ, active in one and inactive in another. Active and inactive are the calls of the source. Rule as the data show it: active = fold change permeability below about 0.7 or above about 1.3; inactive = in between.

A short description of this experiment: modulators of brain endothelial barrier permeability, primary screen, cell-based, FITC-avidin fluorescence, HTS (AID 1963498). Also: test concentration not given here. Particulars: actives lie on both sides.

As for `CN(C)CCc1c[nH]c2ccc(Cn3cncn3)cc12`, the fold change permeability was 1 (inactive).

As for `CNCCC(Oc1ccccc1OC)c1ccccc1` (stereo not drawn), the fold change permeability is 0.8 (inactive).

In the case of `N=C(N)c1ccccc1`, the fold change permeability was 0.9 (inactive).

For `COc1ccc2[nH]c([S@@](=O)Cc3ncc(C)c(OC)c3C)nc2c1`, the fold change permeability is 0.9 (inactive).

As to `CN1CCC[C@@H]1CCO[C@](C)(c1ccccc1)c1ccc(Cl)cc1`, the fold change permeability was 1.1 (inactive).

Turning to `N[C@@H](Cc1c[nH]c2ccc(O)cc12)C(=O)O`, the fold change permeability is 1 (inactive).

As for `O=c1c(-c2ccc(O)cc2)coc2cc(O)cc(O)c12`, the fold change permeability is 0.8 (inactive).

On to `N=C(N)SCCN`, for which the fold change permeability was 1.1 (inactive).

As to `NC(=NCc1ccccc1)NC(=O)c1nc(Cl)c(N)nc1N`, the fold change permeability was 1 (inactive).

As for `CCCCCC[C@@H]([C@@H](C)O)n1cnc2c(N)ncnc21`, the fold change permeability is 0.7 (active).

For `O=C(O)Cc1c[nH]c2ccc(O)cc12`, the fold change permeability was 1.1 (inactive).

Take `CN1CCN(C2=Nc3cc(Cl)ccc3Nc3ccccc32)CC1`: the fold change permeability is 1.2 (inactive).

For the molecule `CCCc1c(OCCCOc2ccc(OCC(=O)O)cc2)ccc(C(C)=O)c1O`, the fold change permeability is 1.3 (active).

With `C=C1C[C@@]23CC[C@H]4[C@@](C)(CCC[C@@]4(C)C(=O)O)[C@@H]2CC[C@]1(O)C3`, the fold change permeability was 0.9 (inactive).

`CCCCN(CCCC)CC(O)c1cc(Cl)cc2c1-c1ccc(Cl)cc1/C2=C/c1ccc(Cl)cc1` (stereo not drawn): the fold change permeability is 0.9 (inactive).

On to `O=C(c1ccccc1)c1ccc2n1CCC2C(=O)O` (stereo not drawn), for which the fold change permeability was 2 (active).

Regarding `CC(=O)Oc1ccccc1C(=O)O`, the fold change permeability was 1 (inactive).

Turning to `O=[N+]([O-])c1ccc(-c2nc(-c3ccc(F)cc3)c(-c3ccncc3)[nH]2)cc1`, the fold change permeability is 1.4 (active).

With `COC1=C(OC)C(=O)c2ccccc2C1=O`, the fold change permeability was 1.4 (active).

As to `CCCC(CCC)C(=O)OC1CC2CCC(C1)[N+]2(C)C` (stereo not drawn), the fold change permeability was 0.9 (inactive).

For the molecule `COc1ccc(S(=O)(=O)Nc2nc(-c3cccc([N+](=O)[O-])c3)cs2)cc1OC`, the fold change permeability was 0.9 (inactive).

In the case of `Nc1nc2c(ncn2[C@@H]2O[C@H](CO)[C@@H](O)[C@@H]2O)c(=O)[nH]1`, the fold change permeability was 2.1 (active).

With `CN1CCN(c2nc3cc(C(F)(F)F)ccc3n3cccc23)CC1`, the fold change permeability is 1.7 (active).

As for `CC#CCOC(=O)c1c(C)nc2sc3c(c2c1N)CCC(O)C3` (stereo not drawn), the fold change permeability is 1.9 (active).

Consider `C#CCN(C)Cc1ccccc1`, for which the fold change permeability is 0.6 (active).

As for `Cc1c(Cl)cccc1Nc1ncccc1C(=O)O`, the fold change permeability was 1.1 (inactive).

`CCCCS(=N)(=O)CCC(N)C(=O)O` (stereo not drawn): the fold change permeability was 1.1 (inactive).

Turning to `CC1(C)CCC2=C(O1)c1ccccc1C(=O)C2=O`, the fold change permeability is 1.8 (active).

In the case of `CC(C)(C)NCC(O)c1ccc(O)c(CO)c1` (stereo not drawn), the fold change permeability is 0.9 (inactive).

For the molecule `Cn1c(=O)c2[nH]c(C3CCCC3)nc2n(C)c1=O`, the fold change permeability is 1.3 (active).

On to `Cc1ccc(O)c(N=Nc2ccccc2)n1`, for which the fold change permeability is 1.2 (inactive).

Turning to `CN(C)c1nc(N)c(C(=O)N=C(N)N)nc1Cl`, the fold change permeability was 1 (inactive).

Turning to `O=C(O)[C@H]1NCCC[C@H]1C(=O)O`, the fold change permeability is 1 (inactive).

As for `Cc1cc(Nc2cc(N3CCN(C)CC3)nc(Sc3ccc(NC(=O)C4CC4)cc3)n2)n[nH]1`, the fold change permeability was 1.6 (active).

As to `CC(=O)OC(C)C[N+](C)(C)C` (stereo not drawn), the fold change permeability is 1 (inactive).

For the molecule `C=C1C[C@H]2[C@@H]3CCC4=CC(=O)CC[C@@H]4[C@H]3CC[C@]2(C)[C@@]1(OC(C)=O)C(C)=O`, the fold change permeability is 1.1 (inactive).

Regarding `Cc1cccc(/C=C/c2ccccc2)n1`, the fold change permeability was 1.2 (inactive).

In the case of `CN(C)c1ccccc1CN1CCCN(Cc2ccccc2N(C)C)C1c1ccncc1`, the fold change permeability is 1.1 (inactive).

For `CC1=C(/C=C/C(C)=C/C=C/C(C)=C/C(=O)O)C(C)(C)CCC1`, the fold change permeability is 1.3 (active).

Turning to `CCOC(=O)C1=C[C@@H](OC(CC)CC)[C@H](NC(C)=O)[C@@H](N)C1`, the fold change permeability is 0.8 (inactive).

Turning to `CCN1CCCC1CNC(=O)c1cc(S(=O)(=O)CC)c(N)cc1OC` (stereo not drawn), the fold change permeability is 0.7 (active).

For `CCNC(=O)[C@H]1O[C@@H](n2cnc3c(N)nc(NCCc4ccc(CCC(=O)O)cc4)nc32)C(O)[C@H]1O` (stereo partly drawn), the fold change permeability is 1.1 (inactive).

With `CN1CCN(C(=O)c2ccc(-n3nc(-c4ccc(C(=O)O)cc4)cc3-c3cc(C(C)(C)C)cc(C(C)(C)C)c3)cc2)CC1`, the fold change permeability is 1 (inactive).

As for `S=C(S)N1CCCC1`, the fold change permeability is 1 (inactive).

In the case of `CC(=O)N[C@H](C(=O)O)C(C)(C)SN=O`, the fold change permeability is 0.9 (inactive).

As to `O=C(O)/C=C/c1cnc[nH]1`, the fold change permeability was 1.4 (active).

In the case of `CC(=O)NCCc1c[nH]c2ccc(O)cc12`, the fold change permeability was 1.1 (inactive).

With `CCN(CC)CCNC(=O)c1ccc(N)cc1`, the fold change permeability is 0.8 (inactive).

As for `Cn1ccc2cc(NC(=O)Nc3cccnc3)ccc21`, the fold change permeability was 1.2 (inactive).

Consider `CC1CCc2nc(N)c(C#N)c(-c3cccnc3)c2C1` (stereo not drawn), for which the fold change permeability is 1 (inactive).

Turning to `C[N+](C)(C)CCOC(=O)CCC(=O)OCC[N+](C)(C)C`, the fold change permeability was 0.9 (inactive).

With `NC[C@@H]1O[C@H](c2ccccc2)Cc2c1ccc(O)c2O`, the fold change permeability was 1.3 (active).

With `COc1cc2c(cc1-c1c(C)noc1C)ncc1[nH]c(=O)n([C@H](C)c3ccccn3)c12`, the fold change permeability was 1.1 (inactive).

As to `C=C(Cc1ccccc1Cl)C(=O)OCC`, the fold change permeability is 1 (inactive).

In the case of `C=CCN1CCc2c(cc(O)c(O)c2Br)[C@@H](c2ccccc2)C1`, the fold change permeability is 1 (inactive).

`N[C@H](C(=O)O)[C@H](O)C(=O)O`: the fold change permeability is 0.9 (inactive).

Turning to `Cc1nc(C(=O)N2CCC[C@H]2Cc2nnc(-c3ccccc3)o2)c(-c2ccccc2F)s1`, the fold change permeability is 1 (inactive).

For `N[C@@H](CCC(=O)N[C@@H](CSN=O)C(=O)NCC(=O)O)C(=O)O`, the fold change permeability was 0.8 (inactive).

Turning to `N[C@H](CCCP(=O)(O)O)C(=O)O`, the fold change permeability is 1.3 (active).

As for `CC(C)C[C@H](NC(=O)[C@@H](O)[C@H](N)Cc1ccccc1)C(=O)O`, the fold change permeability was 1 (inactive).

As for `O=C(/C=C/c1ccc(O)cc1)c1ccc(O)cc1O`, the fold change permeability was 1.2 (inactive).

For the molecule `Nc1ncn([C@@H]2O[C@H](CO)[C@@H](O)[C@H]2O)c(=O)n1`, the fold change permeability is 1.1 (inactive).

Consider `CC(=O)Nc1ccc(C(=O)Nc2ccc(F)cc2N)cc1`, for which the fold change permeability was 0.8 (inactive).

As for `CCCNC(=O)NS(=O)(=O)c1ccc(Cl)cc1`, the fold change permeability is 0.9 (inactive).

`CC(C)(C)c1ccc(C(O)CCCN2CCC(C(O)(c3ccccc3)c3ccccc3)CC2)cc1` (stereo not drawn): the fold change permeability is 1.4 (active).

On to `CN1C2CCC1CC(OC(=O)C(O)c1ccccc1)C2` (stereo not drawn), for which the fold change permeability is 1.1 (inactive).

With `Oc1cc2c(cc1O)C(c1ccccc1)CNCC2` (stereo not drawn), the fold change permeability is 0.7 (active).

As for `CCN(CC)C(=O)c1ccc(O)c(OC)c1`, the fold change permeability is 0.8 (inactive).

Regarding `CC1CNc2c(cccc2S(=O)(=O)N[C@@H](CCCN=C(N)N)C(=O)N2CC[C@@H](C)C[C@@H]2C(=O)O)C1` (stereo partly drawn), the fold change permeability was 0.9 (inactive).

Turning to `CCCCCCC(=O)OC1CC(C)(C)NC(C)(C)C1`, the fold change permeability is 0.9 (inactive).

In the case of `Clc1ccc2nsnc2c1NC1=NCCN1`, the fold change permeability was 1.9 (active).

For the molecule `CC(=O)c1ccc(S(=O)(=O)NC(=O)NC2CCCCC2)cc1`, the fold change permeability was 1.1 (inactive).

In the case of `CCN1C(=O)C=CC1=O`, the fold change permeability was 1 (inactive).

For the molecule `COc1ccc2c(c1)c(CC(=O)O)c(C)n2Cc1ccc(Cl)cc1`, the fold change permeability was 1 (inactive).

With `COC(=O)C1=C(C)NC(C)=C(C(=O)OC)C1c1cccc(NC(=O)NCCCN2CCC(c3cccc(OC)c3)CC2)c1`, the fold change permeability was 1.2 (inactive).

Turning to `O=C(Nc1ccc(Oc2ccc(Cl)cn2)c(Cl)c1)c1ccccn1`, the fold change permeability is 1.5 (active).

Regarding `O[Si](CCCN1CCCCC1)(c1ccc(F)cc1)C1CCCCC1` (stereo not drawn), the fold change permeability is 1.4 (active).

In the case of `NCCS(=O)O`, the fold change permeability is 1 (inactive).

For `O=c1[nH]cc(F)c(=O)[nH]1`, the fold change permeability was 0.8 (inactive).

For `CC1(C)SCCN(S(=O)(=O)c2ccc(OCC#CCO)cc2)[C@H]1C(=O)NO`, the fold change permeability is 1.1 (inactive).

As to `COc1nc(C)cnc1NS(=O)(=O)c1cccnc1-c1ccc(-c2nnco2)cc1`, the fold change permeability was 1.4 (active).

Regarding `O=C(O)C1CCNCC1`, the fold change permeability was 1.2 (inactive).

With `C[C@@H](c1nc(-c2ccc(C#N)cc2)cs1)[C@](O)(Cn1cncn1)c1cc(F)ccc1F`, the fold change permeability is 1.2 (inactive).

For `CCCCCCCCCCCCCCCC(=O)OC(CC(=O)O)C[N+](C)(C)C` (stereo not drawn), the fold change permeability is 1.3 (active).

In the case of `Cc1cc(N2C[C@@H](C)N[C@@H](C)C2)ncc1-c1ccc(-c2nc3c(ccn3C)c(=O)[nH]2)cc1`, the fold change permeability was 1.3 (active).

In the case of `O=C(/C=C/c1ccc(O)c(O)c1)OCCc1ccccc1`, the fold change permeability is 1 (inactive).

In the case of `COc1cc2nc(N3CCN(C(=O)C4COc5ccccc5O4)CC3)nc(N)c2cc1OC` (stereo not drawn), the fold change permeability is 1.4 (active).

For the molecule `CN(C)CCC(c1ccccc1)c1ccccn1` (stereo not drawn), the fold change permeability was 1 (inactive).

Consider `O=C1NC(=O)C(c2ccccc2)(c2ccccc2)N1`, for which the fold change permeability is 1.3 (active) and 1.1 (inactive).

For the molecule `O=C(O)CCc1ccc(-c2ccc(Br)cc2)n1-c1ccccc1C(F)(F)F`, the fold change permeability was 1.2 (inactive).

As to `NCCCCN`, the fold change permeability is 0.9 (inactive).

On to `CC(C)(C)NCC(O)COc1cccc2[nH]c(=O)[nH]c12` (stereo not drawn), for which the fold change permeability is 1 (inactive).

For `NCCSSCCN`, the fold change permeability was 0.9 (inactive).

With `CN(C)CCCC1(c2ccc(F)cc2)OCc2cc(C#N)ccc21` (stereo not drawn), the fold change permeability was 0.9 (inactive).

As for `CN=c1nc(-c2ccccc2)n(-c2ccccc2)s1`, the fold change permeability is 2.1 (active).

With `NC(N)=NCCCCN=C(N)N`, the fold change permeability was 1.2 (inactive).

For the molecule `O=[N+]([O-])c1ccc(CNc2nc(NCc3cccc(C(F)(F)F)c3)nc3nc[nH]c23)cc1`, the fold change permeability is 1.3 (active).

For the molecule `CN1CCN(C(c2ccccc2)c2ccc(Cl)cc2)CC1` (stereo not drawn), the fold change permeability is 1.7 (active).

For `Cc1nc(N=Nc2ccc(C(=O)O)cc2)c(COP(=O)(O)O)c(C=O)c1O`, the fold change permeability was 0.7 (active).

As to `Fc1ccc(-c2ccc(Nc3nc(Cl)nc(Cl)n3)cc2)cc1`, the fold change permeability was 0.9 (inactive).

As for `CN1CC[C@]2(CCN3CCc4c(oc5ccccc45)[C@@H]3C2)N(C)C1=O`, the fold change permeability is 1.1 (inactive).

For the molecule `CN1Cc2c(N)cccc2C(c2ccccc2)C1` (stereo not drawn), the fold change permeability is 1 (inactive).

In the case of `c1cnc2c(c1)ccc1cccnc12`, the fold change permeability is 1.2 (inactive).

For `O=C1Nc2ccc(Cl)cc2[C@@](C#CC2CC2)(C(F)(F)F)O1`, the fold change permeability is 1.2 (inactive).

Take `COC(=O)C(C)(N)Cc1ccc(O)cc1` (stereo not drawn): the fold change permeability was 0.8 (inactive).

For the molecule `CCCOC(=O)c1c(-c2ccccc2)nc(CC)c(C(=O)SCC)c1CCC`, the fold change permeability was 1.5 (active).

As to `CCN(CC)CCOC(=O)c1ccc(N)cc1`, the fold change permeability is 0.8 (inactive).

For the molecule `Nc1ncnc2c1nc(Sc1ccc(Cl)cc1)n2C1OC2COP(=O)(O)O[C@@H]2[C@@H]1O` (stereo partly drawn), the fold change permeability was 0.9 (inactive).
